T1: UNK ZnF1-6 (called full-length) (human, UniProt Q9C0B0 30-357)
T1 sequence: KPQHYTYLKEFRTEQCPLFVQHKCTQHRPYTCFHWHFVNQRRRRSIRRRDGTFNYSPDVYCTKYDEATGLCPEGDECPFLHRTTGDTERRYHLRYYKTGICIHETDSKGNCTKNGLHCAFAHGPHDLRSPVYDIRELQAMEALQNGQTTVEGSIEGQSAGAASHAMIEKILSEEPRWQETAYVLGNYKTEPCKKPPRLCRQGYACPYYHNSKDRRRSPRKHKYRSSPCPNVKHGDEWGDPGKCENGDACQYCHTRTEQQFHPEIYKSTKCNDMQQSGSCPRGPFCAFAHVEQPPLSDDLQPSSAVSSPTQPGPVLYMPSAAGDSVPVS

B1: chr1:150647640:150647741:-|3pUTR|ENSG00000143457|unk|FALSE|unique (ssRNA)
RNA: GGGAGUUCUACAGUCCGACGAUCAGAUUCAAUUACCUGGAUGUCAAAGUCCUAGAGCCAGAAAUAUAUUCUCUCAUCCCUCUUAGCAUUCUCUUGCUCCCUCAUUCACUAGGGCAAAUGUCUAAAUGAAGAAAAGUCUCUCUCCAACAGAGGAUUGAGCAUCA
B2: chr1:109062613:109062715:-|3pUTR|ENSG00000197780|unk|total|mutant (ssRNA)
RNA: GGGAGUUCUACAGUCCGACGAUCAGUUCUGAAUACACAGGUUUUGUGUGUAUUUACUCUAUGUAUUAAAUUAUUAUUGCCCUCCGUUUAAAGUAAGGAUUACAAUUGGAUUUAAGCCGAUCACUGAAUGUUAUUGUUUAUGAACAACAGAGGAUUGAGCAUCA
B3: chrX:80717640:80717741:-|CDS|ENSG00000165288|msi1|FALSE|unique (ssRNA)
RNA: GGGAGUUCUACAGUCCGACGAUCCUGAGAAGUCCAAACAUGGACAUAUCUUCUUCCCCAAACAUCAGGCUUCGAAGACAUAGUAGUCAAAUUGAAGGUGUUAGACAAAUGCAUAACAAUGCUCCUCGGAGCCAGAUGGCCACUCAACAGAGGAUUGAGCAUCA
B4: chr6:37331633:37331734:+|3pUTR|ENSG00000065491|unk|FALSE|unique (ssRNA)
RNA: GGGAGUUCUACAGUCCGACGAUCCCGUUCCCCUUCUGCCCCAGUCUGAGCCAGUGAGGGGUAGCUUUUUAAAACCAUUAUUCUAGAUGGAGGAGGCACUGAUGCUUGUAACUCUGGAAAGAGGCCUACACCCAAGGGCUAGGACAACAGAGGAUUGAGCAUCA
B5: chr9:91409354:91409467:-|CDS|ENSG00000165030|unk|total|mutant (ssRNA)
RNA: GGGAGUUCUACAGUCCGACGAUCAAUGAAAGACAGUGGCUACAAAGUUUCUGACCCAGAGAACUUGUAUUUGAAGCAGGGGACCGCAAACUUAUCUGCAGAGGUUGUCUCACUCAAGAGACUUACCGCCACACAACCAAUCUCCAACAGAGGAUUGAGCAUCA
B6: chr2:224511460:224511569:-|CDS|ENSG00000036257|unk|FALSE|bound_elsewhere (ssRNA)
RNA: GGGAGUUCUACAGUCCGACGAUCGAAAGCCAGAAAUUUUUAGCAGAAAAUAGUGCUUCAGUAUAUAUAAAGAAAGUAGAAGCUAGAAUUAAUGAAGAAAUAGAACGAGUGAUGCACUGCCUUGACAAAUCAACGGAAGAACCACAACAGAGGAUUGAGCAUCA
B7: chr11:43342853:43342954:+|3pUTR|ENSG00000166181|msi1|FALSE|unique (ssRNA)
RNA: GGGAGUUCUACAGUCCGACGAUCCUAGUUCUGCUGAUAAAGAUCAUCAGUUUUGAAAGGUUACUGAUUUUCCUCUUCCCUCUUAGUUUUUUACCCAAUAUAUGGAGAAGAGUAAUGGUCAAUCUUAACAUUUUGUUUUAAUUGCAACAGAGGAUUGAGCAUCA
B8: chr7:137879121:137879144:-|3pUTR|ENSG00000182158|msi1_unk|FALSE|overlapping (ssRNA)
RNA: GGGAGUUCUACAGUCCGACGAUCUAAUCCCCAACCUACUUUUAGUUUUUUUGUUUUUUUUUUAUGGUUAAAAGUAACUUUUGUAGUUUAAAAAAAUCUUUCCUCUUUCAUAUAAAUAAGAAGUGGAAAUUGCCUUUUUAUUGUCAACAGAGGAUUGAGCAUCA
B9: chr7:137879121:137879144:-|3pUTR|ENSG00000182158|msi1_unk|total|mutant (ssRNA)
RNA: B8 RNA with U42C, A43C, U83C, A84C
B10: ENSG00000186472:stop:overlap|stop_codon|ENSG00000186472|stop_codon|NA|stop_codon (ssRNA)
RNA: GGGAGUUCUACAGUCCGACGAUCUUUCUUGUAAAUGGAAAUUUUAUCAUGUGUAUAGAUUCUGUAGCAUGCUUUUCUUUAUUUAGUUUUACUUUAUUCCUUUAUUGUUCUGUUUCUUGAUUGUUUGCUUGAUUUGUUUGGUGUCAACAGAGGAUUGAGCAUCA
B11: chr10:73917138:73917420:+|3pUTR|ENSG00000122861|msi1|FALSE|unique (ssRNA)
RNA: GGGAGUUCUACAGUCCGACGAUCGGAAUGUAUUAUUCUGCAGCAUGACCUGUGACCAGCACUGUCUCAGUUUCACUUUCACAUAGAUGUCCCUUUCUUGGCCAGUUAUCCCUUCCUUUUAGCCUAGUUCAUCCAAUCCUCACUCAACAGAGGAUUGAGCAUCA
B12: chr19:35623609:35623710:+|3pUTR|ENSG00000249115|unk|FALSE|unique (ssRNA)
RNA: GGGAGUUCUACAGUCCGACGAUCGCCUUCUAGUUUGUAUAGUUUCUUUUUUUACAUGUAAAUCAGCCAUUUGGAAUUUAUCCUAGCACAUGGAUCCAAUUUUGUCUUAUUUUACAUAUAUCCUAGUAGCACUUACUGAAAUUCCAACAGAGGAUUGAGCAUCA
B13: chr7:107202531:107202632:-|3pUTR|ENSG00000164597|msi1|FALSE|unique (ssRNA)
RNA: GGGAGUUCUACAGUCCGACGAUCUAUUCUGAGAACUCAUAAAUAAAAUUCAGCCAAGAUUAAUCAAUCAAUCAAUCAAUCAGUAGACGUCAGAGAUAAGCAACUUUUUUUUCCAUUUAUUUGAAAUAAUAUACAAGAAUAUAGCAACAGAGGAUUGAGCAUCA
B14: chr11:85958428:85958534:-|3pUTR|ENSG00000073921|unk|FALSE|unique (ssRNA)
RNA: GGGAGUUCUACAGUCCGACGAUCAGAAACAAUAACUGAAAUUAACUUUUCUUUUUUUAAAAAAAAUUAUAUUCAGUUUGCAGUAGACAUUCCUUAAGUAUUUGUAUUUAUUUAUGAUUAUCAAUUUUACAUAACAUUAAUAUUCAACAGAGGAUUGAGCAUCA
B15: chr3:44647099:44647200:+|3pUTR|ENSG00000186448|msi1|FALSE|unique (ssRNA)
RNA: GGGAGUUCUACAGUCCGACGAUCAUUUGUAUGUAAACUACAUAAAGAACUUUCCAAAUUUAACAGUAAUAAGUAAAUACAAUUAGAAAAUAAGCAAAAGACAGACAUUUCACUGAAGUAUAGAUAGCAAAUAAGCAAAUGAAACAACAGAGGAUUGAGCAUCA
B16: chr8:11323570:11323671:+|3pUTR|ENSG00000104643|unk|FALSE|unique (ssRNA)
RNA: GGGAGUUCUACAGUCCGACGAUCGAGCAUACAUAUACAAUGUGUUUCAAAUGCUGCUUGUAAAAUUAAACCAUCAUCUAGAAUAGAGUUAAUUUAUUAUAAUCAAGCUACAAAUAGGUUUUCUUAAACCAGAGAUGCACUGCCCAACAGAGGAUUGAGCAUCA
B17: ENSG00000198589:be:win_3201|CDS|ENSG00000198589|bound_else_gene|NA|bound_elsewhere_windowed (ssRNA)
RNA: GGGAGUUCUACAGUCCGACGAUCAACUGGCAAAGAUUCAAUGACUGUCAGUGAAGUAACUGCUUCUAUAAGUUCUCCUUCAGAAGAGGAUGCCUCAGAGAUGCCAGAAUUCUUGGAUAAAUCUAUAGUAGAGGAAGAGGAAGACAACAGAGGAUUGAGCAUCA

Changes are numbered by the printed parent chain. Whole data set: some 5,800 sequences, median “enrichment r” near 0.68, cut for the highest 2% near 11. For the sample, the highest values were picked, then their nearest neighbours and some sequences at random.

The experiment addresses T1, UNK ZnF1-6 (called full-length). Nature of the experiment: nsRBNS (natural sequence RNA bind-n-seq); RBNS binding buffer (assumed for nsRBNS): 25 mM Tris pH 7.5, 150 mM KCl, 3 mM MgCl2, 0.01% Triton X-100, 500 ug/ml BSA, 20 U/ml SUPERase-In, 4 C; UNK is unkempt and MSI1 is Musashi-1; names of the RNAs are library labels; protein concentration not given here; high values mean tight binding.
Molecule B1 yielded a binding signal of 0.623 enrichment R.

B2 gave a binding signal of 0.999 enrichment R.

B3 registered a binding signal of 0.592 enrichment R.

In the case of B4, the binding signal came out at 2.05 enrichment R.

In turn, B5 displayed a binding signal of 0.615 enrichment R.

On to B6, for which the binding signal worked out at 16.7 enrichment R.

The molecule B7 displayed a binding signal of 3.5 enrichment R.

Molecule B8 returned a binding signal of 14.9 enrichment R.

Molecule B9 returned a binding signal of 0.762 enrichment R.

B10 yielded a binding signal of 0.541 enrichment R.

On to B11, for which the binding signal turned out to be 1.54 enrichment R.

In the case of B12, the binding signal was 14.9 enrichment R.

For the molecule B13, the binding signal was determined as 2.67 enrichment R.

As to B14, the binding signal is 2.18 enrichment R.

With B15, the binding signal is 162 enrichment R.

B16 gave a binding signal of 2.54 enrichment R.

For B17, the binding signal came out at 0.614 enrichment R.

The values are drawn from paper PMC12136788.
